Assay results reported in the supplement of paper PMC3334620.
The full ranking holds about 33,000 sequences; the median of “E-score (-0.5 to 0.5)” is about -0.01, and the highest 2% start at about 0.26. This excerpt belongs to a sample that is enriched for the highest values.

What follows are sequences tested against Ste12 (UniProt P13574) (assay: PBM E-score (8-mer binding enrichment) (E-score (-0.5 to 0.5)); higher = stronger / more preferred TF binding). Settings: protein concentration: 200 nM; construct: GST-DNA-binding domain.
Procedure: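 Universal 'all 10-mer' protein binding microarrays (Agilent AMADID 015681) probed with GST-tagged S. cerevisiae TFs (full-length or DBD) made by in vitro transcription/translation (PURExpress), about 100-200 nM. Bound TF was detected with fluorescent anti-GST. Each ungapped 8-mer (which stands for itself and its reverse complement) is scored by the PBM enrichment score (E-score), a modified Wilcoxon-Mann-Whitney statistic from -0.5 to +0.5, computed with the Universal PBM Analysis Suite. Scale: above 0.35 generally sequence-specific binding.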

Sequence of UniProt P13574 (P13574 whole entry, the tested form may be a part): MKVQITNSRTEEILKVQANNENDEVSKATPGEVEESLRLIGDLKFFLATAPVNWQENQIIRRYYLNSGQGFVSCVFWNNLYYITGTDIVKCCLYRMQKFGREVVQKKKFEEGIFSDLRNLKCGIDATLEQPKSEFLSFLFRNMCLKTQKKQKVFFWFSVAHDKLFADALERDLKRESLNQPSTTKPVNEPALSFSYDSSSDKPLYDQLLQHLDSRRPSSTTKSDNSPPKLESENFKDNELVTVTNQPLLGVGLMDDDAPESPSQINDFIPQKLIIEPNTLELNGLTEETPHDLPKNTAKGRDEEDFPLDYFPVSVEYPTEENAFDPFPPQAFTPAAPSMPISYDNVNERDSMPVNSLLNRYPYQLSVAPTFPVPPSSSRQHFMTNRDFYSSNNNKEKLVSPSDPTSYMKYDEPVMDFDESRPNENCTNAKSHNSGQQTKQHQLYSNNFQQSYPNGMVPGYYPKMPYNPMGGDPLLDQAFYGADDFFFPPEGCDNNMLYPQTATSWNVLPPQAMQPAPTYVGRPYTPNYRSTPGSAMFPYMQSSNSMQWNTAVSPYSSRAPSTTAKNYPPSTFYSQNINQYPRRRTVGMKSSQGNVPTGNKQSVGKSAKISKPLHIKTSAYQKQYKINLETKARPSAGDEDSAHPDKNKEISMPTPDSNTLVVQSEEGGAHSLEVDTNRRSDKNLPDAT

Sequence | PBM E-score
CATGGTGG | -0.0711
CGAGGGGA | 0.0767
ATTTTACA | 0.113
ATTAATGG | 0.219
ATGAAAGA | 0.184
AAACATAT | 0.273
CGCGCGCG | 0.262
ATAATTAC | 0.131
TGAGACAA | 0.274
CCAATAAA | 0.148
ATTGTGTA | 0.274
GGGCATAA | 0.218
ACTCGAAT | -0.144
ATTTCAAA | 0.272
GAAGACTA | -0.0635
ATGTATCG | 0.0479
CAACGATA | 0.0594
GGAAACAA | 0.13
CTTTGCTA | 0.162
AGTAAAAA | 0.214
ACGTGAAA | 0.323
CACCGCCC | 0.27
ATGACATA | 0.222
AATTAGGC | 0.179
CCATTTTA | 0.267
CTCCCCTA | -0.0541

Sequence | PBM E-score
TTATCAAA | 0.274
TCCTGAAA | 0.25
AAAGATAT | 0.273
ACCTACCT | 0.0101
TGTTCAAA | 0.17
GGCGGGGA | 0.407
ACCCGCGG | 0.176
ATTCGAAT | 0.268
GGTGTTGA | -0.0828
CATTGAAA | 0.247
AATAAAAC | 0.245
CTGGTCGC | 0.0843
GACTTGCC | -0.305
ATCCCCTG | -0.157
TATATAAA | 0.267
ATGTAAAT | 0.113
CGTTTCAG | 0.482
GACTGCCA | 0.107
AATATTAA | 0.327
GCATTCGC | -0.276
CAATCCGC | 0.0698
AGGTTACT | 0.0862
CTAGGGCC | -0.187
CACTCAAA | 0.0429
CATTAAAG | 0.034
CCGTTGAA | 0.0239

Sequence | PBM E-score
CTTTGCAC | -0.0246
GCATGCCC | 0.105
GAAACATA | 0.433
CTGTGCAA | -0.101
ATAAATTA | 0.255
TACGTCGA | 0.0119
CCCTTCAC | -0.0106
AAACGGAG | 0.0885
ACATCCCC | 0.321
CCAAACCC | 0.194
AGATTAGA | 0.00999
GCCCCGAC | -0.135
GATTCATA | 0.00383
CGTGGTAA | -0.0665
CCAGAGTA | 0.03
ACCCTCAC | -0.029
CAACTTTA | 0.161
CCGACACA | -0.0323
AAGCTAGC | -0.242
GAAACCAC | 0.164
GGCTTAGA | -0.0335
GTTTGCAA | 0.186
TCGTAAAA | 0.279
TAAACAAA | 0.244
GCGTGAAC | -0.0471
AAAAAAGA | 0.182

Sequence | PBM E-score
AACTCGCC | -0.0534
CTAGGAAA | -0.0731
GGCCACCA | 0.0635
AATTTTTG | 0.321
AAACATGC | 0.231
CCTCAAAA | 0.198
CGAAACGA | 0.205
CAATGAAA | 0.258
ACATTTTG | 0.0789
CCTTGTGC | -0.0236
ATCGTCGG | 0.00187
AAAACATG | 0.324
AGAAACAG | 0.0492
AAGTTTCG | 0.175
GTCGAAGA | -0.0112
GAAACACC | 0.311
TTCCAAAA | 0.277
ACCGTCTG | -0.00201
GGAAATAA | 0.284
CGCGGGAC | 0.012
AGTCTAAT | 0.00604
CTTTCGGA | 0.0344
ATGTAACG | 0.241
AGTGGTAT | -0.0443
AATGGGGG | -0.187
TGACCTCA | -0.0719

Sequence | PBM E-score
AGAAACAC | 0.121
AAACAACG | 0.0956
GTAGCCAC | -0.27
GATTCTGA | 0.0395
GAAATTAC | 0.176
GGACAGAA | 0.136
CGGTGAAA | 0.245
CAAAAAGA | 0.178
ATGCGATG | 0.00552
AAAACGCT | 0.0239
CATGGCGG | -0.0453
TAAAAACA | 0.223
ACCGTGCT | -0.08
AACAGCCA | -0.019
GTTCAGTA | -0.0836
AGTGTTTC | 0.332
CAATCCCG | 0.321
CCGATTTA | 0.199
ATTTCGAA | 0.253
AATCGAGG | 0.108
GCTCAGCA | -0.0833
CCTTTTCA | -0.0167
CGAACGCG | 0.0317
ATGTTACG | -0.0262
AGGTTTCA | 0.451
ACTGTGAT | -0.0243

Sequence | PBM E-score
ACCTGTCG | 0.00512
GGGTGAAA | 0.315
AATACGCA | 0.0688
AGAAAAAC | 0.146
ACGCAGGG | -0.0649
AGATTATC | -0.0475
AATTTAAT | 0.159
GGACTAGA | -0.124
AGAACAAT | 0.247
GAAACGCA | 0.323
ACCCGCCC | 0.361
CGAATTAG | 0.095
TAATTGAA | 0.0688
GTGTATCA | 0.301
TCGGAAAA | 0.275
CACGGCAC | -0.113
GAGTGAAA | 0.204
AAAAATAA | 0.229
AACTCCGC | -0.0808
GGTGTGAA | 0.19
CTCCCAGA | -0.165
ACCAGACG | -0.174
CTCGCACC | -0.103
ATATCAAA | 0.3
CACCGCCA | 0.0129
AAAAGGAA | 0.188

Sequence | PBM E-score
AAACAAAT | 0.28
GTTTAAAA | 0.3
CATGGGAA | -0.0149
TAGATCGA | 0.0552
ACAAAACG | 0.35
TCTAACAA | 0.127
GGAGGGAA | -0.0917
CTAAATAA | 0.0819
AAACGTTG | 0.111
GTGTAAAA | 0.15
CTTGAGAC | 0.158
ATGGACGG | -0.00997
AGAACTGG | -0.0181
TACGCAAA | -0.0817
CTGTAGTA | 0.186
CGGCCCGA | 0.078
ACTTACCT | -0.0503
ACTTGAGA | 0.142
GCAAGCAC | -0.125
AGCAGTTG | -0.126
AAATAGAG | 0.0914
